Measured values published in PubChem BioAssay (Tox21).
Inconclusive results are not listed. The source made the active and inactive calls. Unless noted, calls come from the whole dose curve; as a rule, active = well fitted curve in the direction sought with a large enough effect in the repeat runs; inconclusive = weak or mixed curves; inactive = no such curve, though single readings can be large; an effect the other way counts as inactive or inconclusive.

Key:
[1] = target: Acetylcholinesterase (Homo sapiens) (UniProt P22303); assay: Acetylcholinesterase (AChE) small molecule antagonists: enzyme-based qHTS assay (AID 1347397; calls by dose curve; note: nearly all actives have a fitted effect of over 55% in size); conditions: Potency: AChE enzyme activity inhibition; outcome: AChE enzyme activity inhibition
Sequence of Acetylcholinesterase (Homo sapiens) (P22303 whole entry, looked up): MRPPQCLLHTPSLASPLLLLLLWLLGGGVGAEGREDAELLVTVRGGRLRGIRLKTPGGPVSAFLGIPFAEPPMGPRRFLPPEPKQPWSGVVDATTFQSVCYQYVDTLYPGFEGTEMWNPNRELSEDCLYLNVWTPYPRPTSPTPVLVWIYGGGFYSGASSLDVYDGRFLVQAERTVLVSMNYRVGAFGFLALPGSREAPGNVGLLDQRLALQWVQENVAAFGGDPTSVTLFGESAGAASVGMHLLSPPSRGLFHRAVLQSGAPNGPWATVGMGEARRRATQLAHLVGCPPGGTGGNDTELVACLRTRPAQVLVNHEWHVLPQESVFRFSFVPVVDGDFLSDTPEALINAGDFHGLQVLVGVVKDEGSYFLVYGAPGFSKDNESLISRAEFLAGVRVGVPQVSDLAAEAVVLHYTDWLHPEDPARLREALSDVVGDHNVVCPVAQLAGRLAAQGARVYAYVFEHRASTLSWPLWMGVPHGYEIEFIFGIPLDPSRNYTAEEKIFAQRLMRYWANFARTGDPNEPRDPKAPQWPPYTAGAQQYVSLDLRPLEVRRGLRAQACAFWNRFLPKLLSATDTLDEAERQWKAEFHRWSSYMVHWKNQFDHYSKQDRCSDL
In short: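 Colorimetric DTNB read-out of thiocholine released from acetylthiocholine by recombinant human AChE (50 mU/mL as dispensed). Compounds were preincubated 30 min at RT before substrate/DTNB addition, with a 10 min RT reaction.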

[2] = target: Acetylcholinesterase (Homo sapiens) (UniProt P22303); assay: Acetylcholinesterase (AChE) small molecule antagonists: fluorescence cell-based qHTS assay (AID 1347398; calls by dose curve; note: nearly all actives have a fitted effect of over 50% in size); conditions: Potency: AChE activity; outcome: AChE activity
In short: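 SH-SY5Y, 2,000 cells/well, attached overnight; cmpd 30 min 37 C; acetylthiocholine/Thiolite Green cocktail 40 min RT; fluorescence Ex/Em 490/520 nm.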

[3] = target: Acetylcholinesterase (Homo sapiens) (UniProt P22303); assay: Acetylcholinesterase (AChE) small molecule antagonists: enzyme-based qHTS assay with human liver microsomes (AID 1347399; calls by dose curve; note: nearly all actives have a fitted effect of over 60% in size); conditions: Potency: qHTS inhibition; outcome: qHTS inhibition
In short: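 Recombinant human AChE (50 mU/mL in the enzyme mix) and human liver microsomes (0.25 mg/mL final) were preincubated with compound and NADPH (0.25 mg/mL final) for 30 min at 37 C. Acetylthiocholine/DTNB was then added; thiocholine was read colorimetrically after 10 min at room temperature.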

[4] = qHTS assay for small molecules that induce genotoxicity in human embryonic kidney cells expressing luciferase-tagged ATAD5 (AID 651632); note: nearly all actives have a fitted effect of over 15% in size; note: potency is the fitted concentration of half-maximal effect
In short: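 DMSO vehicle served as the control. HEK293T reporter cells, 16 hr at 37C, then 30 min Amplite at room temperature; ATAD5 induction is measured as luciferase activity.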

[5] = qHTS assay to test for compound auto fluorescence at 590 nm (red) in HepG2 cells (AID 720674)
In short: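 HepG2 cells, 2,000 per well in MEM with 10% FBS, attached overnight at 37 C, then got 23 nL compound or DMSO. After 1 hr at 37 C, 5% CO2, red fluorescence was read at 540/590 nm against Rose Bengal sodium as reference.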

[6] = qHTS assay to test for compound auto fluorescence at 535 nm (green) in HepG2 cells (AID 720675)
[7] = qHTS assay to test for compound auto fluorescence at 460 nm (blue) in HEK293 cells (AID 720678)
In short: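 HEK293, 2,000 cells/well, 10% dialyzed FBS; attach 4-5 hr 37C; pin compound or DMSO; o/n 37C/5% CO2; fluorescence 405/460 nm; triamterene-equivalent units.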

[8] = qHTS assay to test for compound auto fluorescence at 590 nm (red) in HEK293 cells (AID 720679)
In short: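 Intensity at 540nm excitation and 590nm emission is reported as Rose Bengal sodium-equivalent autofluorescence. Measurements followed overnight exposure (37C, 5% CO2) of HEK293 cells, 2,000 per well, to 23 nL compound.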

[9] = qHTS assay to test for compound auto fluorescence at 535 nm (green) in HEK293 cells (AID 720680)
[10] = qHTS assay to test for compound auto fluorescence at 460 nm (blue) in HEK293 cell free culture (AID 720681)
In short: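 Compounds were added to cell-free DMEM with 10% FBS and fluorescence read directly. The blue channel used 405 nm excitation and 460 nm emission, with triamterene as the reference fluorophore.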

[11] = qHTS assay to test for compound auto fluorescence at 535 nm (green) in HEK293 cell free culture (AID 720682)
In short: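 Green-channel intensity (Ex/Em 485/535 nm) was recorded from compound-treated wells containing only DMEM with 10% FBS. Fluorescein provided the equivalency standard.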

[12] = qHTS assay to test for compound auto fluorescence at 590 nm (red) in HEK293 cell free culture (AID 720683)
In short: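 Cell-free wells of DMEM with 10% FBS received compound, and intrinsic fluorescence was read at excitation/emission 540/590 nm. Values expressed as equivalence to Rose Bengal sodium.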

[13] = qHTS assay to test for compound auto fluorescence at 590 nm (red) in HepG2 cell free culture (AID 720684)
In short: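 Rose Bengal sodium served as the reference for red signal. Test compounds were dispensed into serum-containing MEM (10% FBS) without cells, and plates were read at 540/590 nm.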

[14] = qHTS assay to test for compound auto fluorescence at 460 nm (blue) in HepG2 cell free culture (AID 720685)
In short: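 Cell-free plates of MEM plus 10% FBS received 23 nL compound or DMSO vehicle; blue-channel (405/460 nm) intensity scored against triamterene as reference fluorophore.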

[15] = qHTS assay to test for compound auto fluorescence at 535 nm (green) in HepG2 cell free culture (AID 720686)
[16] = qHTS assay to test for compound auto fluorescence at 460 nm (blue) in HepG2 cells (AID 720687)
In short: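 HepG2 cells in MEM with 10% FBS, attached overnight at 37 C, were exposed to compound or DMSO for 1 hr at 37 C, 5% CO2. Blue fluorescence was read at 405/460 nm, with triamterene as reference fluorophore.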

[17] = target: Glucocorticoid receptor (Homo sapiens) (UniProt P04150); assay: qHTS assay to identify small molecule agonists of the glucocorticoid receptor (GR) signaling pathway (AID 720691; active = well fitted activation curve with a large enough effect in the signal ratio in the repeat runs, not every such curve was filed as active; the % refers to the signal ratio)
Sequence of Glucocorticoid receptor (Homo sapiens) (P04150 whole entry, looked up): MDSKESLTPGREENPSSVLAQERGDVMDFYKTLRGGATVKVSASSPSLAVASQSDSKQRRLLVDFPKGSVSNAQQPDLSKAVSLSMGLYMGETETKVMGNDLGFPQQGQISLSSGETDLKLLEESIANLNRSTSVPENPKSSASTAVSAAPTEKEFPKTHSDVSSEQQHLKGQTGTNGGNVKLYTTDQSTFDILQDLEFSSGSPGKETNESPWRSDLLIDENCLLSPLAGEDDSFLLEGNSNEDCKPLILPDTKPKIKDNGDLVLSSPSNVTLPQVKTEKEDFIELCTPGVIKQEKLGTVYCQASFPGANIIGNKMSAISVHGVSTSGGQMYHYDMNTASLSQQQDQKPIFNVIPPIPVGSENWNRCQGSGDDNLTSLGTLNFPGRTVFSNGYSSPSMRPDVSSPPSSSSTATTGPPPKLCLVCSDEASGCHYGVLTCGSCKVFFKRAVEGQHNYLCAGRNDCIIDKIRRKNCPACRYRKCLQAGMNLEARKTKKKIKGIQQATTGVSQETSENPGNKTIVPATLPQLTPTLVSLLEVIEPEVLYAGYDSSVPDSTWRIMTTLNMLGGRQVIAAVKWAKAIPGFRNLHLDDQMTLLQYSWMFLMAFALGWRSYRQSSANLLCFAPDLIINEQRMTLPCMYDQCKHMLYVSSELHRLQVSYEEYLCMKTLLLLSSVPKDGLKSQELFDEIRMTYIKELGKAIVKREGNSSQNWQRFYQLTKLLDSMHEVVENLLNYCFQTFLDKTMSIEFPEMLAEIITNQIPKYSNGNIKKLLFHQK
In short: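 Compounds in DMSO, alongside positive controls, were added to GR-bla HeLa reporter cells and incubated 18 h at 37 C; GRE-driven beta-lactamase was detected by fluorescence after 2 h with FRET substrate at room temperature.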

[18] = qHTS assay to identify small molecule antagonists of the glucocorticoid receptor (GR) signaling pathway - cell viability counter screen (AID 720693); note: nearly all actives have a fitted effect of over 55% in size
[19] = qHTS assay for identifying genotoxic compounds that show differential cytotoxicity against isogenic chicken DT40 cell lines with known DNA damage response pathways - wild type cell line (AID 743012); note: nearly all actives have a fitted effect of over 60% in size; note: potency is the fitted concentration of half-maximal effect
In short: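 Viability of DNA repair-proficient chicken DT40 cells was assessed by CellTiter-Glo luminescence following 40 h compound exposure at 37 C/5% CO2.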

[20] = qHTS assay for identifying genotoxic compounds that show differential cytotoxicity against isogenic chicken DT40 cell lines with known DNA damage response pathways - Rev3 mutant cell line (AID 743014); note: nearly all actives have a fitted effect of over 55% in size; note: potency is the fitted concentration of half-maximal effect
[21] = qHTS assay for identifying genotoxic compounds that show differential cytotoxicity against isogenic chicken DT40 cell lines with known DNA damage response pathways - Rad54/Ku70 mutant cell line (AID 743015); note: nearly all actives have a fitted effect of over 60% in size; note: potency is the fitted concentration of half-maximal effect
[22] = target: Androgen receptor (Homo sapiens) (UniProt P10275); assay: qHTS assay to identify small molecule agonists of the androgen receptor (AR) signaling pathway using the MDA cell line (AID 743040; note: nearly all actives have a fitted effect of over 20% in size)
Sequence of Androgen receptor (Homo sapiens) (P10275 whole entry, looked up): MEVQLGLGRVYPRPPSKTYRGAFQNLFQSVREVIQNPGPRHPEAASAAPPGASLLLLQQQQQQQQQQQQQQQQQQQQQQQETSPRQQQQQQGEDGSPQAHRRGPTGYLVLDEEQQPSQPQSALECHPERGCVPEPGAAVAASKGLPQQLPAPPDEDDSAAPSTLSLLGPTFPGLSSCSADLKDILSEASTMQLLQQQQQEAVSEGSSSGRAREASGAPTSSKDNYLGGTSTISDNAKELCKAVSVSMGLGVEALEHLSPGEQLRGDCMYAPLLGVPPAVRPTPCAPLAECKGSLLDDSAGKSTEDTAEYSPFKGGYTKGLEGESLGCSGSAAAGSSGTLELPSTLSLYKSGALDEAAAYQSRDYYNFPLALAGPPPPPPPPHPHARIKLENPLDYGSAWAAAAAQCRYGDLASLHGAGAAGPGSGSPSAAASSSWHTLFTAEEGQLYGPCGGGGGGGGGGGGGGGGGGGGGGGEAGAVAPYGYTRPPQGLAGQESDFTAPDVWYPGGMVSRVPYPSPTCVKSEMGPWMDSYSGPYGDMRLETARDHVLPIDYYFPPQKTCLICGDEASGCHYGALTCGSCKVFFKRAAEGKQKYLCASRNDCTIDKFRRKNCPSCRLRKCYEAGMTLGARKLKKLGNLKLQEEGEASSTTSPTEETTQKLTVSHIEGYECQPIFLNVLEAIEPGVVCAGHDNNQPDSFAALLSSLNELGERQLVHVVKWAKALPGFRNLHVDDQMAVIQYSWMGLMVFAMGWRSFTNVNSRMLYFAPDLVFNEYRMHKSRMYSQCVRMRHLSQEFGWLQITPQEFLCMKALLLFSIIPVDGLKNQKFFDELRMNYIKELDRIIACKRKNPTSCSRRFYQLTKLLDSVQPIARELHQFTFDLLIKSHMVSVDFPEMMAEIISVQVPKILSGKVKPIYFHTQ
In short: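 Luciferase read-out, ONE-Glo, 30 min RT. Cells: MDA-kb2 AR-luc, MMTV promoter with AR and GR response elements. Compound exposure 16 h, 37C, 0% CO2, after 5 h pre-incubation. qHTS agonist mode.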

[23] = qHTS assay to identify small molecule antagonists of the thyroid receptor (TR) signaling pathway - cell viability counter screen (AID 743064); note: nearly all actives have a fitted effect of over 50% in size; note: potency is the fitted concentration of half-maximal effect
In short: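 In rat pituitary GH3.TRE-Luc reporter cells co-exposed to compound and 1 nM T3 for 23.5 h, cytotoxicity was assessed with CellTiter-Fluor in the same wells, read by fluorescence.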

[24] = qHTS assay to identify small molecule antagonists of the thyroid receptor (TR) signaling pathway (AID 743065); note: nearly all actives have a fitted effect of over 55% in size; note: potency is the fitted concentration of half-maximal effect
In short: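 GH3.TRE-Luc rat pituitary cells (two TREs driving luciferase) were dosed with compound, then stimulated with 1 nM T3 (final) for 23.5 h at 37 C. ONE-Glo luminescence was the read-out, with CellTiter-Fluor fluorescence as the cytotoxicity counter-screen.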

[25] = target: Estrogen receptor (Homo sapiens) (UniProt P03372); assay: qHTS assay to identify small molecule agonists of the estrogen receptor alpha (ER-alpha) signaling pathway (AID 743075; calls by dose curve;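 note: HEK293 GripTite cells with ER-alpha and UAS-driven beta-lactamase reporter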)
Sequence of Estrogen receptor (Homo sapiens) (P03372 whole entry, looked up): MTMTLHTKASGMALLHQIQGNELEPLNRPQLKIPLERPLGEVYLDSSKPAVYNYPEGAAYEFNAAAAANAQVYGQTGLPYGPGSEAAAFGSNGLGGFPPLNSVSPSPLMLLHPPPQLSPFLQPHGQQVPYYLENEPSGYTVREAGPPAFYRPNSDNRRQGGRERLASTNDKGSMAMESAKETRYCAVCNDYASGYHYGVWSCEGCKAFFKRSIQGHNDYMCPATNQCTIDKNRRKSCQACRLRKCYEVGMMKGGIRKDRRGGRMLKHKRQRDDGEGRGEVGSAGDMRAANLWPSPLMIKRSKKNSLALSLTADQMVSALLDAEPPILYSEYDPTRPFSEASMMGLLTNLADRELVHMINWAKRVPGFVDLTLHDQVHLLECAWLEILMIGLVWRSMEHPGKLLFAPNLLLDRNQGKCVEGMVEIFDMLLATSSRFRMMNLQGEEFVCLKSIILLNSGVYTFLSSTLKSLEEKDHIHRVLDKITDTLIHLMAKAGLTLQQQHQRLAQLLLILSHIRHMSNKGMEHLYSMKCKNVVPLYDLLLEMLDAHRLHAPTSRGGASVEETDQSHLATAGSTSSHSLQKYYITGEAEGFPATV

[26] = qHTS assay to identify small molecule antagonists of the estrogen receptor alpha (ER-alpha) signaling pathway using the BG1 cell line - cell viability counter screen (AID 743081);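 note: compound given together with 17beta-estradiol as the ER stimulus; series mostly up to about 70 µM; nearly all actives have a fitted effect of over 45% in size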
Aromatase (Homo sapiens) = Aromatase (Homo sapiens) (UniProt P11511); assay: qHTS assay to identify aromatase inhibitors (AID 743083); note: nearly all actives have a fitted effect of over 55% in size; note: potency is the fitted concentration of half-maximal effect
Sequence of Aromatase (Homo sapiens) (P11511 whole entry, looked up): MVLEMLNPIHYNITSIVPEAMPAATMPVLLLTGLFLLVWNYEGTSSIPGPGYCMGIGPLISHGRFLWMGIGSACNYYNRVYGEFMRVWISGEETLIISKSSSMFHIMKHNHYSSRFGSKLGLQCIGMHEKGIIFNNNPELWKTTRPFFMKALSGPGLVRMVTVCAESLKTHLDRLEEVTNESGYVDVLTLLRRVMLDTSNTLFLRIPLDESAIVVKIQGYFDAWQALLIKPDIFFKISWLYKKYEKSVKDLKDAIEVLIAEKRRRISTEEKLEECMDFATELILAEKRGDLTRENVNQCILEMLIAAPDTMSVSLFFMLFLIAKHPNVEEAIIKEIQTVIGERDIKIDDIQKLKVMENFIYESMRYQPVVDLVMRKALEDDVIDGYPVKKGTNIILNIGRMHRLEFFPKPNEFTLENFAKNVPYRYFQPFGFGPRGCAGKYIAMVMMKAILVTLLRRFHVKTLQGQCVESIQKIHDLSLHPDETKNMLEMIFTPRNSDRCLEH

[27] = qHTS assay to identify aromatase inhibitors - cell viability counter screen (AID 743084); note: potency is the fitted concentration of half-maximal effect
[28] = qHTS assay for small molecule agonists of the p53 signaling pathway (AID 651631; calls by dose curve; note: nearly all actives have a fitted effect of over 15% in size; note: potency is the fitted concentration of half-maximal effect)
In short: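 We treat p53RE-bla HCT-116 cells with compounds for 16 h at 37 °C, add LiveBLAzer B/G FRET substrate for 2 h at room temperature, and measure fluorescence intensity.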

[29] = qHTS assay for small molecule agonists of the p53 signaling pathway - cell viability (AID 651633; calls by dose curve;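 note: p53RE-bla HCT reporter cells with a stable beta-lactamase p53 reporter; series mostly up to about 83 µM; nearly all actives have a fitted effect of over 30% in size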)
In short: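 p53RE-bla cells were treated with compound for 16 hours at 37 C. Cytotoxicity was then measured as CellTiter-Glo luminescence after 30 min at room temperature.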

[30] = qHTS assay for small molecules that induce genotoxicity in human embryonic kidney cells expressing luciferase-tagged ATAD5 - cell viability (AID 651634; calls by dose curve; note: nearly all actives have a fitted effect of over 25% in size; note: potency is the fitted concentration of half-maximal effect)
In short: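 Here HEK293T cells with the ATAD5 luciferase reporter are incubated with test compounds for 15.5 hr, and cytotoxicity is then gauged by measuring protease activity in live cells using fluorescence.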

[31] = qHTS assay for small molecule disruptors of the mitochondrial membrane potential - cell viability (AID 720634; calls by dose curve;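 note: human HepG2 liver cancer cells; series mostly up to about 83 µM; nearly all actives have a fitted effect of over 20% in size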)
In short: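 Viability of HepG2 cells is scored from ATP content by luminescence; cells are exposed to compound for 1 hr at 37 C and 5% CO2, then dosed with m-MPI dye before the CellTiter-Glo reagent.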

[32] = qHTS assay for small molecule disruptors of the mitochondrial membrane potential (AID 720635); note: potency is the fitted concentration of half-maximal effect
In short: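 HepG2 cells exposed to compound 1 hr at 37C, then Mito-MPS dye 30 min. Ratio read of aggregate (540/590 nm) versus monomer (490/535 nm) fluorescence.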

[33] = target: Estrogen receptor (Homo sapiens) (UniProt P03372); assay: qHTS assay to identify small molecule antagonists of the estrogen receptor alpha (ER-alpha) signaling pathway (AID 743069; active = well fitted curve in the direction sought with a large enough effect in the signal ratio in the repeat runs, not every such curve was filed as active; the % refers to the signal ratio)
In short: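 Beta-lactamase FRET fluorescence is read after 2 hr at room temperature with LiveBLAzer B/G substrate. Before that, ER-alpha-bla HEK293 cells sit 4 hr after plating, then receive compound plus 17beta-estradiol and incubate 18 hr at 37C.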

[34] = qHTS assay to identify small molecule antagonists of the estrogen receptor alpha (ER-alpha) signaling pathway - cell viability counter screen (AID 743074; calls by dose curve;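 note: HEK293 cells carrying ER-alpha-UAS-bla reporter stimulated with 17beta-estradiol; nearly all actives have a fitted effect of over 45% in size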)
[35] = target: Estrogen receptor (Homo sapiens) (UniProt P03372); assay: qHTS assay to identify small molecule agonists of the estrogen receptor alpha (ER-alpha) signaling pathway using the BG1 cell line (AID 743079); note: nearly all actives have a fitted effect of over 20% in size
[36] = qHTS assay to identify small molecule that activate the aryl hydrocarbon receptor (AhR) signaling pathway - cell viability counter screen (AID 743086); note: nearly all actives have a fitted effect of over 45% in size; note: potency is the fitted concentration of half-maximal effect
In short: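 HepG2-AhR-luc (HG2L7.5c1) cells, 4000/well, treated 24 h at 37 C with compound; viability measured as CellTiter-Fluor fluorescence after 30 min in the same wells as the luciferase read.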

[37] = qHTS assay to identify small molecule antagonists of the androgen receptor (AR) signaling pathway - cell viability counter screen (AID 743033; note: nearly all actives have a fitted effect of over 45% in size)
[38] = qHTS assay to identify small molecule antagonists of the androgen receptor (AR) signaling pathway using the MDA cell line - cell viability counter screen (AID 743041; note: nearly all actives have a fitted effect of over 45% in size)
In short: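 Cytotoxicity counter screen: MDA-kb2 AR-luc cells, compound + R1881, 16 h, 37C, 0% CO2; CellTiter-Fluor added at 15.5 h, fluorescence read after 30 min.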

[39] = test system: thyroid hormone receptor (rat, GH3 cells); assay: qHTS assay to identify small molecule agonists of the thyroid receptor (TR) signaling pathway (AID 743066; calls by dose curve)

Measured: Potency

Cc1c2ccccc2c(C)c2c1ccc1ccccc12
inactive: [1] | [2] | [3]

C[C@@H]1C[C@H]2[C@@H]3CCC4=CC(=O)C=C[C@]4(C)[C@@]3(F)[C@@H](O)C[C@]2(C)[C@@]1(O)C(=O)COP(=O)(O)O
inactive: [1] | [2] | [3]

O=C(Nc1ncc([N+](=O)[O-])s1)c1cccs1
inactive: [1] | [3]

O=c1c2ccccc2[se]n1-c1ccccc1
active: [19] 5.31 µM | [20] 8.41 µM | [21] 6.68 µM | [23] 23.7 µM | [24] 23.7 µM | Aromatase (Homo sapiens) 29.8 µM | [27] 26.6 µM
not listed: [1] | [2] | [3] | [28] | [29] | [30] | [31] | [32] | [33] | [34] | [35] | [36] | [37] | [38] | [39]
inactive: all other assays above

COc1cc([C@@H]2c3cc4c(cc3[C@@H](O)[C@H]3COC(=O)[C@H]23)OCO4)cc(OC)c1O
active: [28] 0.168 µM | [4] 1.88 µM | [30] 0.298 µM | [32] 2.11 µM | [19] 0.237 µM | [20] 0.266 µM | [21] 0.266 µM | [23] 10.6 µM | [24] 0.266 µM | [36] 29.8 µM
not listed: [1] | [2] | [3] | [10] | [12] | [22] | [25] | [26] | [37] | [38] | [39]
inactive: all other assays above

CN[C@@H](C)Cc1ccccc1
not listed: [1] | [2] | [3] | [7] | [11] | [17] | [22] | [25] | [33] | [35]
inactive: all other assays above
